We go through 14 molecules from publication PMC12136788.

To fix the notation:
B1: chr11:10830335:10830336:-_ENSG00000110321_ENST00000339995|hu_hu|FALSE|FALSE (ssRNA)
RNA: GGGAGUUCUACAGUCCGACGAUCGCAGCUGCCUCCUCAGGAUCCGGUCGUCGGGGAUAGGGAAGGGAGGGGAAAGGGGAACGGAAAACAAAAAAAAGGGGGAGGGAAGGGGGAGGAAGGAGUCGGGGACGGCCUCAAACUCAGCAACAGAGGAUUGAGCAUCA
B2: chr2:168009416:168009417:-_ENSMUSG00000051149_ENSMUST00000088001|perfect_dup|FALSE|FALSE (ssRNA)
RNA: GGGAGUUCUACAGUCCGACGAUCCAUAUGGUUGAGCAGAGUAUCUGUGGGUAAAUAGCGAUUACAGUAGAGGCAUUUGCUAGUAAAAUUGUGUAUUUUCAUAAUGUAGUUGGCUACUGCUGGGACUUUCUCAGCUUUAUGUUCCAACAGAGGAUUGAGCAUCA
B3: chr1:84034342:84034343:-_ENSMUSG00000045658_ENSMUST00000168574|mus_mus|FALSE|FALSE (ssRNA)
RNA: GGGAGUUCUACAGUCCGACGAUCGCCUGAGAAUGGUGAAAAUAGGCGUGGAGAUCUCCCAGCAGGAAGUGUUGGAAUAGGAGAGGAAAAAAAAAGUGAGAGGAGAGUCUGGAACCUUCCUCCCCAUCUGUACUCUCCUCAAGACAACAGAGGAUUGAGCAUCA
B4: 133834401_133834521_965_CDS_ENSMUSG00000050890_ENSMUST00000105876|mouse|control|control (ssRNA)
RNA: GGGAGUUCUACAGUCCGACGAUCUUUCAUUCGCCCAUUCAUAGACUUUUUCUUCACAGGGAUGAGAAGUUCCAUUUUGGGGUUUUCCAGAAGUGCCUCCCCAACAGGCACAAUUUCAGUCCCCUGCUUUACGUAACUCCCCAACAACAGAGGAUUGAGCAUCA
B5: chr8:95500983:95500984:-_ENSG00000164944_ENST00000437199|hu_hu|hu_hu_hu_mus_True|78_78 (ssRNA)
RNA: GGGAGUUCUACAGUCCGACGAUCAGAACACAUCUAUCGAGUAAAGGACCGUACAUGGACGACCUCUCCACUGCCUCCACUAACAAACUUUCCUCUCGAGCCUCCACUGCCGCUAUUUGUACUAGCCCAGGACGGUCCCAGGCCCAACAGAGGAUUGAGCAUCA
B6: chr7:141450121:141450122:+_ENSG00000106028_ENST00000265304|hu_mus|hu_hu_hu_mus_True|38_68 (ssRNA)
RNA: GGGAGUUCUACAGUCCGACGAUCUCAUCCGUUCUAUGCCUUUUCUUUUGUCUGGUCACUCAGAAAUAUAAUAUUAUCAGCUAUGAUUGUUGUUGCUUGUCGCCUCACAUUGUUUUUAUCCAUGUACUCGCCAUAGUCCACUUUCAACAGAGGAUUGAGCAUCA
B7: chr8:98731313:98731314:+_ENSG00000147649_ENST00000336273|hu_mus|motif|central (ssRNA)
RNA: GGGAGUUCUACAGUCCGACGAUCACAAGCUUUCUCCUGUUUUGGUCGGGCUUUUGAGGUAUUCACUGGAAGCUCUUCUCGGGUGUCCUUUUCUAGGUCUUCUGUGUCCUGUGUGUGAGAGUUAUCUUCCCCUUGCUUCUUCUUCAACAGAGGAUUGAGCAUCA
B8: 93992280_93998312_1055_3pUTR_ENSMUSG00000055932_ENSMUST00000069718|mouse|control|control (ssRNA)
RNA: GGGAGUUCUACAGUCCGACGAUCAUCAAAGGAUUUCAACGAGACGUCGCCAUCGUCUGAGUCAUUGAGGACAUUCUGCAGCGCCAACUGACAGCGUUCUAAGAUAUAAUCCAAGGUGCCUGUUGAGCACUCUGCCACACGGUGCAACAGAGGAUUGAGCAUCA
B9: chrX:20248820:20248821:+_ENSMUSG00000001924_ENSMUST00000001989|mus_mus|mus_mus_mus_hu_True|58_88 (ssRNA)
RNA: GGGAGUUCUACAGUCCGACGAUCGGCGAAGUCCGUCACCACAAAGUCAGGCUCUACCAGUGAGGCCACCAAGGAUUUAAAACUAAUCUUCUUAGGUACUUUGACCUGACUGACGAUGCCUCCACGGAUGUAGUCGGAGAAGUUCAACAGAGGAUUGAGCAUCA
B10: chr17:60770872:60770873:+_ENSG00000011028_ENST00000303375|hu_hu|hu_hu_hu_mus_True|18_78 (ssRNA)
RNA: GGGAGUUCUACAGUCCGACGAUCUCUUUAAAAAAAAAAAAAAAAAGACAAACAAUAAUAAUGGCACUCGAGAAUCAAGAACUACAAUAGAGGGUCCGCUUUGAGUUUUUGUUCACAACAUUGUCCCCUGGGACACGGGGACUGCAACAGAGGAUUGAGCAUCA
B11: chr17:60770872:60770873:+_ENSG00000011028_ENST00000303375|hu_hu|hu_hu_hu_mus_True|48_78 (ssRNA)
RNA: GGGAGUUCUACAGUCCGACGAUCUCUUUAAAAAAAAAAAAAAAAAGACAAACAAUAAUAAUGGCACUCGAGAAUCAAGAACUACAAAGAAAGGGCCGCUUUGAGUUUUUGUUCACAUCGUCCUGCACUGGGACACGGGGACUGCAACAGAGGAUUGAGCAUCA
B12: chr2:204281756:204281757:+_ENSG00000138443_ENST00000261017|hu_hu|motif|central (ssRNA)
RNA: GGGAGUUCUACAGUCCGACGAUCCUUUUCCAAGUAAGAACGUGGAGCCCACGGUGGGUCCUCUUCAGCAUAAGGAUCACGGUACUCAACCACAGCAGCUUCCUCCUCUUCGUAAUCUUCUGGAGGAGGAGGAGGUGGGGGAGACAACAGAGGAUUGAGCAUCA
B13: chr4:76721835:76721836:+_ENSG00000138768_ENST00000264904|hu_mus|hu_hu_hu_mus_True|68_78 (ssRNA)
RNA: GGGAGUUCUACAGUCCGACGAUCGUUUGGCUGGGGUUUCUGAGACGCUCUGGAAUAAACUCAUGUUUGCUAAUAAAAUCCUAGUUUCUCUAUGAAAUUCUCUUUGCCAAUCCUCUUCUCUAUUAGUUGCUUUAGUUUCUCUUUCAACAGAGGAUUGAGCAUCA
B14: chr14:62224477:62224478:+_ENSMUSG00000035235_ENSMUST00000039562|mus_hu|FALSE|FALSE (ssRNA)
RNA: GGGAGUUCUACAGUCCGACGAUCUUCAUUGAAAAUGAAAAACCCAUCUGUCACCUGUUCCCAGUAAAAAACUGAUUGUUCUAUGAAAUCGGCUGUUUUAGUCAGAUAGGAACUGAAGUUUGAAAGACAGCCUUUCCAAGUUGCCAACAGAGGAUUGAGCAUCA

The full ranking holds about 24,000 sequences; the median of “enrichment r” is about 0.99, and the highest 2% start at about 3.7. The sample holds the highest values, similar sequences and a random draw of the others, so the mix is not that of the screen.

This test addresses T1, UNK ZnF1-3 (human, UniProt Q9C0B0 31-174).
T1 sequence: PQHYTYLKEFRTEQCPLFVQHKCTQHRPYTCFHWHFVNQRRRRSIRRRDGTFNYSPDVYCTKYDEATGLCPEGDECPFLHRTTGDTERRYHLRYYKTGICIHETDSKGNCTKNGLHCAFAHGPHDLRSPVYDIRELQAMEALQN
Description: nsRBNS (natural sequence RNA bind-n-seq); RBNS binding buffer (assumed for nsRBNS): 25 mM Tris pH 7.5, 150 mM KCl, 3 mM MgCl2, 0.01% Triton X-100, 500 ug/ml BSA, 20 U/ml SUPERase-In, 4 C; UNK is unkempt and MSI1 is Musashi-1; names of the RNAs are library labels; protein concentration not given here; high values mean tight binding.
B1 returned a binding signal of 2.73 enrichment R.

The molecule B2 yielded a binding signal of 2.12 enrichment R.

With B3, the binding signal was found to be 1.32 enrichment R.

With B4, the binding signal came out at 0.863 enrichment R.

The molecule B5 had a binding signal of 1.53 enrichment R.

For B6, the binding signal came to 0.44 enrichment R.

Molecule B7 had a binding signal of 0.279 enrichment R.

With B8, the binding signal worked out at 1.07 enrichment R.

The molecule B9 gave a binding signal of 0.887 enrichment R.

For B10, the binding signal amounted to 4.19 enrichment R.

For B11, the binding signal was 4.71 enrichment R.

The molecule B12 returned a binding signal of 0.684 enrichment R.

On to B13, for which the binding signal came to 0.621 enrichment R.

B14 displayed a binding signal of 0.96 enrichment R.
